Results from PubChem BioAssay (EPA / NIEHS).
Inconclusive results are not listed. The source made the active and inactive calls. Rule for the calls: active = hit-call score of the fitted dose curve at least 0.9, where 1 is the maximum; inconclusive = response in the unintended direction; inactive = score below 0.9.

Each compound was assayed against Steroid hormone receptor ERR1 (Homo sapiens) (UniProt P11474) (assay: ATG_ERRa_TRANS: Attagene TRANS-FACTORIAL HepG2 Assay for human Estrogen-Related Receptor alpha (ERRa) (AID 2282971)). Details: HepG2 Attagene TRANS reporter, ERRa transactivation.
Experimental: ATG_TRANS is a cell-based, multiplexed-readout assay that uses HepG2, a human liver cell line, with measurements taken at 24 hours after chemical dosing in a 24-well plate.ATG_ERRa_TRANS is one of 30 assay component(s) measured or calculated from the ATG_TRANS assay. It is designed to make measurements of mRNA induction, a form of inducible reporter, as detected with fluorescence intensity signals by Reverse transcription polymerase chain reaction (RT-PCR) and Capillary electrophoresis technology.Data from the assay component ATG_ERRa_TRANS was analyzed into 1 assay endpoint. This assay endpoint, ATG_ERRa_TRANS, was analyzed in the positive analysis fitting direction relative to DMSO as the negative control and baseline of activity. Using a type of inducible reporter, measures of mRNA for gain-of-signal activity can be used to understand the reporter gene at the transcription factor-level as they relate to the gene ESRRA. Furthermore, this assay endpoint can be referred to as a primary readout, because this assay has produced multiple assay endpoints where this one serves a reporter gene function. To generalize the intended target to other relatable targets, this assay endpoint is annotated to the nuclear receptor intended target family, where the subfamily is steroidal.
Human liver HepG2 cells are transiently transfected with multiple reporter transcription units (MRTUs) in 6-well plates using FuGene 6 reagent (Roche; 3 ml FuGene/1 mg DNA). The MRTU constructs are regulated by a cis-regulating element (promoter). […] A major difference between the CIS and TRANS system is that in CIS activities of endogenous TFs are measured, whereas the TRANS assay evaluates changes in activities of exogenous, chimeric NR-Gal4 proteins. […] At the end of 24 hour incubation, total RNA was isolated using TriZol reagent (Invitrogen). The isolated RNA is then reverse-transcribed using oligo(dT) primer and Mo-MLV reverse transcriptase (Invitrogen) with DNAse I (Ambion) treatment for 30 min. The one-tenth of the produced cDNA was amplified by PCR using Taq DNA polymerase (Invitrogen) and two reporter sequence-specific primers. The PCR products were fluorescently labeled by primer extension with 6-arboxyfluorescein (6-FAM) 5'-labeled reporter sequence-specific primer (2 min at 95 C, 20 s at 68 C and 10 min at 72 C) and these products were digested with 5U of HpaI (New England Biolabs) for 2h at 37 C. The fragments were purified using Qiaquick PCR columns (Qiagen), analyzed on an ABI 3130xL genetic analyzer (Applied Biosystems) with peak positions identified by using a set of X-rhodamine (ROX)-labeled MapMarker1000 molecular weight standards (BioVentures). The raw capillary electrophoresis data was processed using Attagraph software (Attagene).

Chain of Steroid hormone receptor ERR1 (Homo sapiens) (P11474 whole entry, looked up): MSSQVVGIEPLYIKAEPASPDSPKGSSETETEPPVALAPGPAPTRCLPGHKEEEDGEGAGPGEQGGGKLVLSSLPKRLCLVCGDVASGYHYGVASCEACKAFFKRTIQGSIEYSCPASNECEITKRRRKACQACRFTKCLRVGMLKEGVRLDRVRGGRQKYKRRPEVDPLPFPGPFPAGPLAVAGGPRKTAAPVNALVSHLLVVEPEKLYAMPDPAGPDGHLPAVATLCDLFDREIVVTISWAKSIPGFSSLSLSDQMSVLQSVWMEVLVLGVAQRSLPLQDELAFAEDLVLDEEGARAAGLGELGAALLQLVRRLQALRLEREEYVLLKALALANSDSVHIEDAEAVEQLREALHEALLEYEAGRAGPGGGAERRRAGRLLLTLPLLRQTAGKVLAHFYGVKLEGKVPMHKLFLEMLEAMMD

Row | SMILES | outcome
1 | COC(F)(C(F)F)C(F)(F)F (stereo not given) | inactive
2 | C[C@]12CC[C@H]3C(=CCc4cc(O)ccc43)[C@@H]1CCC2=O | inactive
3 | NC(=O)C(F)(F)C(F)(F)C(F)(F)C(F)(F)C(F)(F)C(F)(F)C(F)(F)F | inactive
4 | OCCCCl | inactive
5 | OCCCC(F)(F)C(F)(F)C(F)(F)C(F)(F)C(F)(F)C(F)(F)C(F)(F)C(F)(F)F | inactive
6 | O=S(=O)(O)CCC(F)(F)C(F)(F)C(F)(F)C(F)(F)C(F)(F)C(F)(F)C(F)(F)C(F)(F)F | inactive
7 | O=c1cccc[nH]1 | inactive
8 | OCC(O)CC(F)(F)C(F)(F)C(F)(F)C(F)(F)C(F)(F)C(F)(F)C(F)(F)C(F)(F)F (stereo not given) | inactive
9 | OC(O)C(F)(F)C(F)(F)F | inactive
10 | O=S(=O)(Cl)C(F)(F)C(F)(F)C(F)(F)C(F)(F)C(F)(F)C(F)(F)C(F)(F)C(F)(F)F | inactive
11 | O=S(=O)(O)CCC(F)(F)C(F)(F)C(F)(F)C(F)(F)F | inactive
12 | O=C1C=CC(=O)N1c1ccccc1 | inactive
13 | Oc1ccc2c(c1)CCC2 | inactive
14 | CN(C(=O)C(F)(F)C(F)(F)C(F)(F)F)[Si](C)(C)C | inactive
15 | FC(F)(F)C(F)(F)C(F)(F)C(F)(F)C(F)(F)C(F)(F)CC[Si](Cl)(Cl)Cl | inactive
16 | Cc1ccc2c(c1)OCC(=O)CO2 | inactive
17 | O=S(=O)(OCC(F)(F)F)C(F)(F)C(F)(F)C(F)(F)C(F)(F)F | inactive
18 | Cc1cc(=O)[nH]c(C(C)C)n1 | inactive
19 | F[Si-2](F)(F)(F)(F)F | inactive
20 | O=c1[nH]cccc1O | inactive

Row | SMILES | outcome
21 | C[Si](Cl)(Cl)CCC(F)(F)C(F)(F)C(F)(F)C(F)(F)C(F)(F)C(F)(F)F | inactive
22 | NCC(F)(F)C(F)(F)C(F)(F)C(F)(F)C(F)(F)C(F)(F)F | inactive
23 | O=C1c2ccccc2C(=O)c2c(Cl)cccc21 | inactive
24 | CCOC(C=C(C)CCC=C(C)C)OCC | inactive
25 | O=C(O)CCC(F)(F)C(F)(F)C(F)(F)F | inactive
26 | CC1=CCC(=O)O1 | inactive
27 | C=CC(=O)OCCC(F)(F)C(F)(F)C(F)(F)C(F)(F)F | inactive
28 | c1ccc(C[P+](c2ccccc2)(c2ccccc2)c2ccccc2)cc1 | inactive
29 | FC(F)(F)C(F)(F)C(F)(F)CC1CO1 (stereo not given) | inactive
30 | C=C(C)C(=O)OCC(F)(F)C(F)(F)C(F)(F)C(F)F | inactive
31 | Cc1ccc(O)cn1 | inactive
32 | CSc1ccc(O)cc1C | inactive
33 | CC1=CC2C3C=CC(C3)C2C1C (stereo not given) | inactive
34 | C#CC(O)CCC (stereo not given) | inactive
35 | NC(=O)C(F)(F)C(F)(F)C(F)(F)C(F)(F)C(N)=O | inactive
36 | CNS(=O)(=O)C(F)(F)C(F)(F)C(F)(F)C(F)(F)C(F)(F)C(F)(F)C(F)(F)C(F)(F)F | inactive
37 | COC(=O)c1ccc(C=O)cc1 | inactive
38 | Cc1ccc([N+](=O)[O-])c(C)c1 | inactive
39 | CCCCCCCC/C=C\CCCCCCCC(=O)OCC(O)CO (stereo not given) | inactive
40 | CCOC(=O)CC(=O)C(F)(F)C(F)(F)F | inactive
